Results from PubChem BioAssay (NCI).
Compounds without any hit were thinned out: in the full panel of roughly 83,000, 20% have a hit.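 Values shown are percent growth following 48 h exposure of cells in 96-well plates to a single concentration of compound; below 10 was considered active.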 Unmarked numbers belong to inactive results. Active and inactive are the calls of the source.

Columns and labels:
Assay in all cases: NCI-60 one-dose screen, 48 h (100 = growth as untreated, 0 = no growth, -100 = all killed)
Conditions in all cases: 10 µM unless noted
DU-145 prostate = tested on: DU-145 prostate
K-562 leukemia = tested on: K-562 leukemia
MALME-3M melanoma = tested on: MALME-3M melanoma
RXF 393 renal = tested on: RXF 393 renal
SF-268 CNS = tested on: SF-268 CNS
SF-295 CNS = tested on: SF-295 CNS
SF-539 CNS = tested on: SF-539 CNS
UACC-257 melanoma = tested on: UACC-257 melanoma
M14 melanoma = tested on: M14 melanoma
MDA-MB-231 breast = tested on: MDA-MB-231 breast

| Structure (SMILES) | growth (DU-145 prostate) | growth (K-562 leukemia) | growth (MALME-3M melanoma) | growth (RXF 393 renal) | growth (SF-268 CNS) | growth (SF-295 CNS) | growth (SF-539 CNS) | growth (UACC-257 melanoma) | growth (M14 melanoma) | growth (MDA-MB-231 breast) |
| --- | --- | --- | --- | --- | --- | --- | --- | --- | --- | --- |
| Nc1cc2ccccc2c(=O)n1NC(=O)c1ccc(I)cc1 | 102% | 90.4% | 97.4% | 108% | 94.9% | 97.6% | 96.5% | 93.3% | 102% |  |
| COc1ccc2cc([C@H](C)C(=O)N/N=C/c3ccc(Br)cc3)ccc2c1 | 108% | 100% | 95.3% | 100% | 99.5% | 98.8% | 102% | 110% | 102% |  |
| COc1c(F)ccc(C(=O)Nc2ccc3nc(NC(=O)C4CCCN(S(=O)(=O)c5cccc(Cl)c5)C4)sc3c2)c1F (configuration not stated) | 90.5% | 53.8% | 97.6% | -6.85% (active) | 86.9% | 78.7% | 70.7% | 84.7% | 84.7% | 87.9% |
| O=C(/C=C/c1ccc(-c2ccccc2)cc1)c1nc2ccccc2n1Cc1ccc(Br)cc1 | 80.5% | 36% | 44% | 35.3% | 62.9% | 21.9% | 17.7% | 67.4% | 74% |  |
| CC1=C(C(=O)c2ccccc2)C(c2ccc(-n3cncn3)cc2)n2c(nc3ccccc32)N1 (configuration not stated) | 71.7% | 74.6% | 81% | 73.6% | 77.1% | 84% | 39.1% | 89.1% | 99.2% |  |
| O=C(O)c1ccc(-c2ccc(/C=N/NC(=O)c3[nH]c4ccc(Br)cc4c3-c3ccccc3)s2)cc1 | 28.2% | 22.5% | -8.14% (active) | -24.4% (active) | 21.1% | -11.9% (active) | 1.96% (active) | 44.3% | 28.2% |  |
| C=Cn1cc(C(=O)O)c(=O)c2cc(F)c(N3CCN(c4nccc(-c5nccs5)n4)CC3)cc21 | -3.99% (active) | 11.4% | -29.2% (active) | -52.3% (active) | 22% | -26.4% (active) | -42.7% (active) | -27.3% (active) | -1.11% (active) |  |
| CC(=O)Nc1cccc(Nc2nccc(N[C@@H](C)c3ccccc3)n2)c1 | 24.8% | 7.64% (active) | 28.7% | 21.2% | 27.6% | -8.12% (active) | 9.09% (active) | 40.5% | 22.6% |  |
| C[C@H](Nc1nc(NCCc2ccccc2)nc2ccccc12)c1ccccc1 | -85.6% (active) | -43.9% (active) | -91.7% (active) | -90.5% (active) | -70.4% (active) | -95.8% (active) | -96.2% (active) | -76% (active) | -84.5% (active) |  |
| N#Cc1c(-c2cccc(Cl)c2Cl)cc(-c2c[nH]c3ccccc23)[nH]c1=O | 68.1% | 30.1% | 54.4% | 36.8% | 89.7% | 51.7% | 68.1% | 101% | 34.7% |  |
| CC1=C(C(=O)OC(C)C)C(c2cccc(O)c2)NC(=S)N1 (configuration not stated) | 104% | 83.2% | 92.7% | 110% | 109% | 96.8% | 94.7% | 92.8% | 109% |  |
| CSc1ccc(NC(=O)c2ccc3nn(/C(C#N)=C/c4ccccn4)nc3c2)cc1 | -100% (active) | -13.4% (active) | -89.4% (active) | -94.9% (active) | -40% (active) | -95.7% (active) | -95% (active) | -89.3% (active) | -86% (active) |  |
| O=c1c2ccccc2nc(-c2ccccc2)n1/N=C/c1ccc2ccccc2c1 | 55.8% | 26.7% | 59% | 81.2% | 49.9% | 46.8% | 27.2% | 49.3% | 57.2% |  |
| COc1cc(-c2ccc(/C=N/NC(=O)c3[nH]c4ccc(Br)cc4c3-c3ccccc3)o2)cc(OC)c1OC | 81.1% | 85.6% | 95.4% | 88.7% | 59% | 56.6% | -13.1% (active) | 92.1% | 74.9% |  |
